# Most compounds without a hit are left out; they make up all but 5.2% or so of the library.
# Tau fibril ThT: blocks human tau fibril formation measured by thioflavin T | Potency, µM (titrated, usually from 57.4 µM), for inactives: at the top dose activity, negative = inhibition, actives largely listed as inhibitors | P10636 | recombinant tau K18 P301L, heparin-induced fibrillization, ThT fluorescence | 270,000 tested, 2.1% active; also: potency is read from the fitted curve at half-maximal effect; nearly all actives have a fitted effect of over 55% in size
# Target sequence (P10636 561-689 P618L limits assumed): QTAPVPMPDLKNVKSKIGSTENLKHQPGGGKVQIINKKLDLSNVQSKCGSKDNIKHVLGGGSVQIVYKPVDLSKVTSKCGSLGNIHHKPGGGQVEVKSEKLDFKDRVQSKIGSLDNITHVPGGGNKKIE
#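 Heparin-induced (20 uM) aggregation of recombinant human K18 P301L tau, 15 uM unlabeled with 0.24 uM labeled, pH 7 acetate buffer, 6 hr at 37 C with compound. Fibrils quantified by 30 uM ThT fluorescence after 1 hr ambient incubation.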
# Sfp inh: inhibitors of Bacillus subtilis Sfp phosphopantetheinyl transferase; 310,000 tested, 3.5% active; Biochemical Sfp PPTase activity, qHTS; Potency, µM, for inactives: largest response in the series, negative = inhibition, most hits filed as inhibitors; AID 1490;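 also: the enzyme is Sfp with the accession as filed and its product quenches rhodamine fluorescence; potency is read from the fitted curve at half-maximal effect; 0% = enzyme reaction without inhibitor and -100% = no enzyme wells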
#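 With Hepes-Na pH 7.6 buffer containing 10 mM MgCl2, Sfp (15 nM) modified BHQ-2-YbbR (12.5 uM) using rhodamine-CoA (5 uM). Two reads 30 minutes apart at 525/598 nm yielded each well's rate.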
# Tau fibril FP: inhibitors of human tau fibril formation | P10636 | K18 P301L tau heparin fibrillization, Alexa594 FP, 6 h | Potency, µM (series often up to 57.7 µM), without a hit: at the highest dose activity, negative = inhibition, usual class: inhibitors | 280,000 tested, 0.39% active; also: potency is read from the fitted curve at half-maximal effect; nearly all actives have a fitted effect of over 55% in size
#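 Human tau K18 […] P301L fragment, 15 uM unlabeled plus 0.24 uM Alexa 594-labeled tau (final), with compound and 20 uM heparin in 100 mM sodium acetate pH 7; 6 hr at 37 C, then Alexa 594 FP read.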
# FBPA coupling cs: inhibits coupling enzyme system, counter-screen for aldolase hits | coupling enzyme system counterscreen, AmpLite Red fluorescence | activity change, negative = inhibition, % at 58.2 µM, hits read low | 290,000 tested, 0.67% active | AID 2472; in the data active = activity change below about -30%
#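 Counterscreen of the coupled detection system alone, without aldolase: glyceraldehyde-3-phosphate coupling enzymes plus AmpLite Red readout. Compounds at 57.5 uM final, 10 min RT preincubation, 20 min RT reaction, fluorescence 525/598 nm.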
# Tau fluor counter: counter-screen for tau fibril formation inhibitors; AID 1463; 280,000 tested, 0.93% active; tau K18 P301L Alexa594 fluorescence, heparin fibrillization; Potency, µM (series often up to 57.7 µM), inactives show top-dose activity change, negative = decrease; also: potency is read from the fitted curve at half-maximal effect; nearly all actives have a fitted effect of over 55% in size
#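 Human tau K18 P301L (15 uM unlabeled, 0.24 uM Alexa 594-labeled) in 100 mM sodium acetate pH 7 with 20 uM heparin, 6 hr at 37 C. ThT 30 uM added, 1 hr ambient; Alexa 594 FP and total fluorescence read at 555/632 nm.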
# The depositor's hits bear a star; ? = inconclusive; . = no result given; [ ] = dose if it differs, or a comment. Unless noted, calls follow the shape of the dose curve; as a rule, active = well fitted curve in the direction sought with a large enough effect; inconclusive = small, poorly fitted or top-dose-only effect, or another doubt; inactive = no such curve, though single readings can be large; an effect the other way counts as inactive or inconclusive. Unless noted, % is scaled to controls: 0 for no effect and ±100 for the full control effect.
SMILES,Tau fibril ThT,Sfp inh,Tau fibril FP,FBPA coupling cs,Tau fluor counter
Cc1ccc(NC(=O)Nc2c(C)n(C)n(-c3ccccc3)c2=O)c(Cl)c1,1%,.,1%,.,0%
O=C(COc1ccc(C(=S)N2CCOCC2)cc1Cl)Nc1ccccc1Cl,-12%,20µM*,-17%,1,-15%
CCOC(=O)/C(C#N)=C1/C(=O)N(Cc2ccccc2)c2ccccc21,?,45µM*,-2%,-38*,-12%
CCc1cc(-c2n[nH]c(=S)n2N)n(C)n1,3%,40µM*,-1%,2,0%
O=C1Nc2ccc(Cl)cc2C(C#CC2CC2)(C(F)(F)F)O1 (stereo not drawn),-9%,10%,-9%,-2,-25%
Cn1cc(Br)c(C(=O)Nc2c(F)c(F)c(F)c(F)c2F)n1,-1%,-7%,0%,0,6%
COc1ccc(-c2n[nH]c(=S)n2N)c(OC)c1,5%,35µM*,4%,0,9%
C=CCn1c(-c2cccc3ccccc23)n[nH]c1=S,-9%,7%,1%,4,-5%
C(=N/Nc1nccs1)/c1cccnc1,?,50µM*,4%,0,-18%
CCOC(=O)c1sc(=S)n(-c2ccc(C)cc2)c1N,?,40µM*,-5%,0,-26%
COc1ccc(Nc2ncc(C(=O)Nc3cccc(OC)c3)c3ccccc23)cc1,?,.,7%,.,14µM*[quencher]
O=C(O)CC1S/C(=N/N=C/c2ccc(-c3ccc(Cl)c([N+](=O)[O-])c3)o2)NC1=O (stereo not drawn),7.1µM*,-18%,0%,10,-18%
CCCCCCCCn1ccc(=N)cc1,-3%,-1%,5%,4,1%
CC1(CC(=O)N/N=C/c2ccc(-c3ccc(C(=O)O)cc3)o2)OCCO1,-8%,-20%,2%,-3,-4%
O=C(CCS(=O)(=O)c1ccccc1)Nc1nc(-c2cccs2)cs1,-11%,-1%,4%,1,-24%
O=C(Nc1ccc(Br)cc1F)c1cc2nc(-c3ccco3)cc(C(F)(F)Cl)n2n1,-11%,.,1%,.,-8%
COc1ccc2c(c1)C(=O)[C@@H](OC(=O)NCCOc1ccccc1)[C@H](c1ccc(OC)c(Br)c1)O2,-6%,-9%,-10%,0,-15%
Nc1[nH]n(-c2ccccc2)c(=O)c1N=Nc1ccc2c(c1)OCO2,2.2µM*,-22%,?,-7,10µM*[quencher]
COc1ccc(/C(O)=C2/C(=O)C(=O)N(CCN3CCOCC3)C2c2ccccn2)cc1 (stereo not drawn),?,50µM*,-11%,-23,-10%
Cc1cc(C)cc(OCC(=O)N(Cc2ccco2)Cc2ccccc2Cl)c1,-16%,.,-7%,.,-14%
O=C(NCc1ccco1)c1cccn2c(=O)c3cc4ccccc4cc3nc12,2.8µM*,?,0%,-31*,-8%
Cc1ccc(-c2nc3ccccc3c(=O)n2NC(=O)c2cccs2)cc1,7%,-11%,0%,2,10%
O=c1oc2ccccc2nc1/C=C(O)/C=C\c1ccccc1,28µM*,-18%,?,2,-26%
COc1ccc2c(c1)C(=O)[C@@H](OC(=O)NCc1ccco1)[C@H](c1ccc(OC)c(Br)c1)O2,-12%,4%,2%,1,-10%
CC(C)OC(=O)/C(=C/c1ccco1)c1ccccc1,-2%,45µM*,-8%,-2,0%
SMILES,Tau fibril ThT,Sfp inh,Tau fibril FP,FBPA coupling cs,Tau fluor counter
CC(OCc1ccccc1)C(NC(=O)OC(C)(C)C)C(=O)NC1COC2CC(n3ccc(=O)[nH]c3=O)OC12 (stereo not drawn),.,-1%,.,4,.
Cc1c(Cl)cnn1CC(=O)NC1C(=O)N2C(C(=O)O)=C(CSc3nnnn3C)CSC12 (stereo not drawn),?,50µM*,-11%,0,-10%
CS(=O)(=O)Nc1ccccc1C(=O)OCc1cc(=O)n2nc(C3CCCCC3)sc2n1,-17%,.,10%,.,-1%
Cc1cc(O)c(C=O)c2c1C(=O)Oc1c(CO)c(O)c3c(c1O2)C(O)OC3=O (stereo not drawn),?,14µM*,16µM*,6,?
O=S(=O)(C/C(=C/CO)S(=O)(=O)c1ccccc1)c1ccccc1,3.5µM*,-6%,?,0,-14%
O=C(Nc1nnc(S(=O)(=O)N2CCOCC2)s1)c1cccc(F)c1,?,16%,?,-16,?
CC(=O)c1cccc(Nc2cc(C)nc3nc(-c4ccccc4C)nn23)c1,-6%,.,0%,.,1%
CCOc1ccc(-c2cc3c(=O)n(Cc4nc(-c5ccc(OCC)c(OC)c5)oc4C)ccn3n2)cc1Cl,-5%,.,-1%,.,-8%
Cn1c(O)c(N=NC(=O)c2ccccc2O)c2ccccc21,13µM*,?,8%,-2,-11%
CSc1ccc(CN2CCN(Cc3ccc([N+](=O)[O-])cc3)CC2)cc1,-18%,-8%,0%,0,-21%
CCN(CC)CCn1c(-c2ccccc2)nc2c(NCc3ccccc3)nc(C)nc21,-4%,11%,-8%,1,-13%
CCOc1cc(NC2CS(=O)(=O)CC2O)c(OCC)cc1NC(=O)c1ccccc1 (stereo not drawn),-8%,13%,5%,-41*,-8%
CCc1ccc(NC(=O)CSC2=C(C#N)C(c3ccco3)C3=C(CCCC3=O)N2)cc1 (stereo not drawn),-13%,-5%,-10%,0,?
Cc1ccc(CNC(=O)CN(c2ccc(C(C)C)cc2)S(=O)(=O)c2c(C)n[nH]c2C)cc1,-17%,.,4%,.,?
CCOC(=O)c1cc2c(=O)n3ccccc3nc2n(Cc2ccco2)c1=NC(=O)c1ccccc1Br,?,.,-7%,.,-19%
O=C(/C(=C/c1ccc(Cl)cc1)c1nc2ccccc2[nH]1)c1ccccc1,40µM*,14%,?,2,-22%
O=C(/C=C/c1ccco1)NCC1CCCO1 (stereo not drawn),14µM*,-70%,?,-1,-20%
O=C(O)C(c1ccccc1)N1C(=O)/C(=C\c2ccc(O)c(O)c2)SC1=S (stereo not drawn),.,-9%,.,0,.
Cc1ccc(N=Cc2cc(Br)cc(Cl)c2O)cc1,18µM*,5%,?,-3,-11%
COc1cc(/C=C/C(=O)c2ccc(NS(=O)(=O)c3ccc(C)cc3)cc2)ccc1OC(F)F,15%,4%,-8%,0,10%
